Compound activity deposited in PubChem BioAssay by The Scripps Research Institute Molecular Screening Center.
FBW7 act – activators of human E3 ligase FBW7. Q969H0. AlphaScreen FBW7–phospho-cyclin E peptide binding, activator screen. normalized activity (activation), % at 26.1 µM. actives 0.13% (n = 650,000). AID 1259310; in the data active means normalized activity above about 1.9%;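 further: purified mutant Fbw7 with reduced substrate affinity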
GPR151 activ – activates the human receptor GPR151; AID 1508602; PathHunter beta-arrestin GPR151 cells, luminescence; Q8TDV0; actives 1% (n = 650,000); activation, % at 11.2 µM; in the data active means activation above about 4.9%;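 further: 0% = median of compound wells and 100% = cells with positive control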
Target sequence (Q8TDV0 whole entry, looked up): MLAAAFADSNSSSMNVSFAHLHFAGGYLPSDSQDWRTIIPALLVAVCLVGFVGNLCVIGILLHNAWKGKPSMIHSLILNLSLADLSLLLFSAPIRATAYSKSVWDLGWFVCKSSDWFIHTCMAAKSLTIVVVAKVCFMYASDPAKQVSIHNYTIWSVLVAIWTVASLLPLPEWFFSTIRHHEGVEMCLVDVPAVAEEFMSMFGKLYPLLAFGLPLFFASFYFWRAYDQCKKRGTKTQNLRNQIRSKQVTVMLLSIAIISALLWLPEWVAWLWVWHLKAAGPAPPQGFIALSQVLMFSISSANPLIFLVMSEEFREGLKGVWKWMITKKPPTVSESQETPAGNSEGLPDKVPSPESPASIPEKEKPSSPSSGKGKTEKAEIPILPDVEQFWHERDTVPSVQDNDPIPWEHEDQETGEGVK
TEAD-YAP block – TEAD-YAP interaction inhibition. HEK-TIYL cells, TEAD-Gal4/YAP UAS-luciferase luminescence. inhibition, % at 9.12 µM. actives 1.4% (n = 640,000); in the data active means inhibition above about 32%;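 further: 0% = median of test compound wells and 100% = reference inhibitor wells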
MITF primary – human MITF inhibition, primary screen; O75030; AlphaScreen MITF homodimerization, bead proximity signal; actives 0.91% (n = 650,000); inhibition, % at 2.6 µM; in the data active means inhibition above about 50%;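 further: 0% = vehicle wells with protein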
MITF inh conf – human MITF inhibition, confirmation. shares compounds with MITF primary. AlphaScreen MITF homodimerization, biotin/His-MITF beads. inhibition, % at 2.6 µM. actives 16% (n = 4,700);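 active means inhibition above a cutoff derived from the DMSO control wells, cut at about 28% in these data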;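 further: 0% = MITF dimer wells with DMSO only; inhibitors lower the bead chemiluminescence by keeping MITF from dimerizing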
AS interf DR – counter-screen: compounds optically interfering with AlphaScreen; shares compounds with MITF primary; AlphaScreen optical interference counterscreen, cell-free; IC50, µM; actives 6% (n = 480); AID 1259373; call rule not given here
AlphaScreen intf2 – optically interferes with AlphaScreen signal; inhibition, % at 2.6 µM; AID 1259376; actives 7.6% (n = 4,700); shares compounds with MITF primary; LysRS AlphaScreen counterscreen, signal interference, triplicate;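 active means inhibition above a cutoff derived from the DMSO control wells, cut at about 30% in these data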
Starred values were filed as active, the others as inactive; nt = not tested or not shown. Sampled rows, rich in hits. Any-hit rate of the full collection: about 3.5%.

SMILES	FBW7 act	GPR151 activ	TEAD-YAP block	MITF primary	MITF inh conf	AlphaScreen intf2	others
C(=C\c1ncc2ccccn12)/c1ccccc1	0.4	-3.2	-36.2	56.5*	-70.1	-11.4
CN(C)c1ccc(C(=O)/C=C/c2ccccc2)cc1	0.4	-3.2	-60.5	23.9	nt	nt
CCCC(=O)Nc1ccccc1NC(=O)C(C)Oc1cccc(Cl)c1 (stereo not drawn)	0.1	0.8	5.6	6.5	nt	nt
O=C(NCCCO)c1ccc(/C=N/O)nc1	0.1	-0.4	3.1	18.7	nt	nt
CCn1c2ccccc2c2cc(CN3CCN(Cc4ccccc4Br)CC3)ccc21	-0.2	-0.4	-0.2	75.7*	16.0	16.4
CCS(=O)(=O)N1CCN(Cc2c[nH]c3ccccc23)CC1	0.1	-2.0	11.5	50.6*	4.8	9.5
Cc1ccc(C(=O)Nc2ncc(Cc3cccc(Cl)c3)s2)cc1	0.6	0.1	11.3	20.0	nt	nt
O=C(CCC(=O)N/N=C/c1ccc(O)cc1O)N/N=C\c1ccc(O)cc1O	-0.6	0.8	5.6	25.5	nt	nt
COCCn1c(SCC#N)nnc1-c1ccccc1	0.3	0.9	5.5	65.3*	15.2	18.3
CCOC(=O)C(CC(C)C)N(Cc1cccc(C)c1)S(=O)(=O)c1ccc(Br)cc1 (stereo not drawn)	0.9	-1.6	10.8	1.4	nt	nt
NC(=O)Cn1cnc2sc3c(c2c1=O)CCC3	-0.1	0.0	-5.9	65.8*	59.9*	3.2	AS interf DR=>6.48
COc1ccc(Nc2nc(-c3cccs3)cs2)c(OC)c1	-0.2	0.0	-66.4	71.0*	4.9	13.8
Oc1ccc(CN2CCOCC2)c2cccnc12	-0.4	-0.4	67.1*	90.8*	99.0*	99.2*
Cc1cccc(CCNC(=O)CN(C)S(=O)(=O)c2cnc[nH]2)c1	0.0	0.4	-1.1	75.5*	9.9	19.8
COC(=O)Cc1cc(=O)n(-c2nc3ccccc3[nH]2)[nH]1	-1.4	3.7	-8.1	94.3*	72.2*	98.6*
CCn1c2ccccc2c2cc(CN3CCN(Cc4cc(OC)c(OC)cc4[N+](=O)[O-])CC3)ccc21	-0.2	0.7	4.6	81.7*	3.5	21.1
CC(=O)Nc1ccc(N2CCN(C(=O)c3ccccc3)CC2)cc1	0.0	2.3	8.7	53.2*	-12.3	-2.9
c1ccc(Oc2cccc(OCCn3cncn3)c2)cc1	0.0	4.5	-9.6	67.2*	-2.3	5.7
O=c1cc(CN2CCCCC2)c2cc(O)ccc2o1	0.1	0.2	0.8	6.0	nt	nt
Cc1ccc2c(c1)cc1c(=O)n(CC(=O)NCCCN3CCCCC3)nc(C)n12	0.0	0.0	-5.4	63.2*	7.8	10.4
O=C(COc1ccccc1)N1CCc2nnc(Cc3ccccc3)n2CC1	-0.1	-0.5	5.6	3.4	nt	nt
O=C(Nc1cccnc1)c1cc2n(n1)C(C(F)(F)F)CC(c1ccc(Br)cc1)N2 (stereo not drawn)	-0.1	-1.0	-5.4	2.5	nt	nt
O=C(c1cccnc1)N1CCN(Cc2ccncc2)CC1	0.4	-2.1	14.2	85.7*	7.0	15.3
COc1ccc(CN2CCN(S(C)(=O)=O)CC2)cc1	-0.1	0.8	19.7	57.2*	-2.1	-7.6
CCOC(=O)/C=C1\NC(c2ccccc2)=C(c2ccccc2)C1=O	0.1	-0.8	-7.2	56.0*	8.4	16.7
SMILES	FBW7 act	GPR151 activ	TEAD-YAP block	MITF primary	MITF inh conf	AlphaScreen intf2	others
COc1cccc(C(=O)Oc2ccc(-c3cnc4ccccc4n3)cc2)c1	0.1	0.4	-8.0	3.6	nt	nt
OCC1CCCN1c1nc(NC2CC2)c2ncn(-c3ccsc3)c2n1 (stereo not drawn)	0.0	2.0	1.1	3.6	nt	nt
CCCOc1cccc(OCCN2CCN(CC)CC2)c1	0.7	4.1	0.1	79.3*	9.1	13.1
O=C(Nc1cccc2c(NC(=O)c3ccco3)cccc12)c1ccco1	0.1	1.9	-0.2	-1.9	nt	nt
CN(C)c1ccc(C2Oc3ccccc3C3=C2C(c2ccc(N(C)C)cc2)n2ncnc2N3)cc1 (stereo not drawn)	-0.1	1.5	-6.2	1.2	nt	nt
COc1ccccc1CNCc1cc(Br)ccc1OC	-0.3	-1.0	-2.3	69.7*	-10.6	-4.7
Cc1cccc(C)c1N1CCN(C(=O)c2cc3cc(Br)ccc3oc2=O)CC1	-0.1	1.8	6.4	88.5*	-14.7	-0.6
COc1cccc(-n2c(=S)sc3c(=O)n(-c4ccccc4OC)c(SCc4cccnc4)nc32)c1	-0.1	-0.3	-9.6	6.7	nt	nt
Cc1cccc(NCc2cccc([N+](=O)[O-])c2)c1	-0.3	-0.5	-3.1	68.5*	-4.2	-3.7
CC(C)CCNc1nc(=S)[nH]c2ccccc12	0.0	-1.3	-9.6	6.8	nt	nt
COc1ccc(/C=C/C(=O)Oc2ccccc2C=O)cc1OC	-0.1	-0.6	0.2	12.1	nt	nt
COc1cccc(CN2CCN(Cc3cccc(OC)c3OC)CC2)c1OC	-0.4	0.4	-2.0	74.3*	6.0	10.3
CC(C)[C@@H](CO)Nc1ccnc2c(-c3ccoc3)cnn12	0.1	0.2	-3.3	-3.2	nt	nt
O=[N+]([O-])c1ccc(CN2CCC(N3CCCC3)CC2)cc1	-0.1	-1.1	-0.2	34.0	nt	nt
O=C1CC(N2CCN(c3ccc(F)cc3)CC2)C(=O)N1 (stereo not drawn)	0.0	-1.0	-0.5	-0.3	nt	nt
COc1ccccc1NC(=O)Cn1c(=O)n(Cc2ccc(F)cc2)c(=O)c2cccnc21	-0.1	0.6	16.3	4.5	nt	nt
Cc1nc(S(=O)(=O)c2ccccc2)c(SCc2ccc([N+](=O)[O-])cc2)o1	0.0	-0.9	9.1	61.9*	-0.6	32.9*
O=C(Cc1cn(-c2ccc(Nc3ccccc3)nn2)c2ccccc12)NC1CC1	0.2	-1.3	-12.1	19.9	nt	nt
CCOC(=O)N1CCN(Cc2ccc3c(c2)CN(C(=O)C2CNC(=O)C2)CCO3)CC1 (stereo not drawn)	0.1	1.7	1.4	60.6*	16.6	14.4
COc1ccc(C(Nc2cc(C)ccn2)c2ccc3ccc(C)nc3c2O)cc1OC (stereo not drawn)	0.2	-0.5	27.9	19.9	nt	nt
CCN1CCN(CCOCCOc2ccc(CCC(C)=O)cc2)CC1	-0.3	0.8	9.1	66.0*	7.2	7.5
COc1cccc(CN2CCN(C3CC4CCC3C4)CC2)c1OC (stereo not drawn)	-0.2	-0.9	-3.9	71.0*	-1.4	16.2
CN(c1cccc(NS(=O)(=O)c2ccc([N+](=O)[O-])cc2)c1)S(C)(=O)=O	0.1	-1.7	12.6	50.8*	33.9*	7.2	AS interf DR=>6.48
COCC(=O)N1CCN(Cc2csc(-c3ccccc3)n2)CC1	0.1	0.8	-31.4	13.8	nt	nt
CN1CCN(CC(=O)Nc2ccc(N3CCCCCC3)cc2)CC1	-0.3	0.2	-2.6	55.4*	-12.6	37.2*
CC1=C(C#N)C(c2cc3c(cc2[N+](=O)[O-])OCO3)C2=C(CCCC2=O)N1 (stereo not drawn)	-0.2	-0.6	10.5	60.0*	80.3*	-27.3	AS interf DR=>6.48
C=C(C)CNc1nc2nonc2nc1NC1CC1	-0.2	1.3	-4.9	-2.5	nt	nt
O=[N+]([O-])c1ccccc1OCCOCCn1cnc2ccccc21	0.1	0.4	-2.0	88.3*	12.5	10.6
CC(=O)c1cccc(N2C(=O)c3ccc(C(=O)OCC(=O)c4ccc([N+](=O)[O-])cc4)cc3C2=O)c1	-0.1	0.6	-3.1	59.9*	21.4	26.2
